This note sets out measurements from ChEMBL document CHEMBL3433997, “St. Jude Leishmania screening dataset” (2016).

The structures appear in SMILES notation.

Type in all cases: functional
In assay [1] the target is Solute carrier family 2, facilitated glucose transporter member 1 (Homo sapiens) (UniProt P11166). Nature of the assay: ST_JUDE_LEISH: Cytotoxicity at 2uM final concentration against transgenic Leishmania Mexicana promastigotes LmGLUT1 that are glucose transport deficient and complemented with the human glucose transporter GLUT1. Activity is measured by DNA content using SYBR green in vitro.

Assay [2] concerns the target Hexose transporter 1 (Plasmodium falciparum) (UniProt O97467). As to the kind of experiment: ST_JUDE_LEISH: Cytotoxicity at 2uM final concentration against transgenic Leishmania Mexicana promastigotes LmPfHT that are glucose transport deficient and complemented with the Plasmodium falciparum hexose transporter. Activity is measured by DNA content using SYBR green in vitro.

The target in assay [3] is Glucose transporter (Leishmania mexicana) (UniProt O61059). As to the kind of experiment: ST_JUDE_LEISH: Cytotoxicity at 2uM final concentration against transgenic Leishmania Mexicana promastigotes LmGT2 that are glucose transport deficient and complemented with the L. Mexicana glucose transporter 2. Activity is measured by DNA content using SYBR green in vitro.

Sequence of Solute carrier family 2, facilitated glucose transporter member 1 (Homo sapiens) (P11166 whole entry): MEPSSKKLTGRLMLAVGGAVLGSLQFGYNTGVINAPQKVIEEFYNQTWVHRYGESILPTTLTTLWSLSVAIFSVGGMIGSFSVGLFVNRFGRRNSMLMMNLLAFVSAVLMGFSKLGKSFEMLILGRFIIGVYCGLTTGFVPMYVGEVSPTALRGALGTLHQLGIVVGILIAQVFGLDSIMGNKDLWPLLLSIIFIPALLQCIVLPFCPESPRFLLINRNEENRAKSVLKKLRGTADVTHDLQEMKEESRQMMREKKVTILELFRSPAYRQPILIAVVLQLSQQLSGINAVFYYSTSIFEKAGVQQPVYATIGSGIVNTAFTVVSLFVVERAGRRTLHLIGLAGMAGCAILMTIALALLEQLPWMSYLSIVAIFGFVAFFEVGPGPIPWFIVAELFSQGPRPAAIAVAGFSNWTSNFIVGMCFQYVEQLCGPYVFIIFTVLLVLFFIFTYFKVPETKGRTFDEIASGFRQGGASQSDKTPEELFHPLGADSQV

Turning to `COc1cc2ncnc(Nc3ccc(OCc4ccccc4Br)c(OC)c3)c2cc1OC`, the inhibition was 1.37% in assay [1], 0.69% in assay [2] and -0.16% in assay [3].
For `COc1cc2nc(N3CCC(CNC(=O)c4cc5ccccc5s4)CC3)nc(N)c2cc1OC`, in that order: 11.8%, 11% and 10.4%.
The like results for `O=S(=O)(NCCN1CCCC1)c1ccc(-c2ccc(CNCc3ccc(F)cc3)cc2)s1` were, in that order, 7.34%, 5.54% and 0.98%.
With `CCOc1ccccc1CON1C(N)=NC(N)=NC1(C)C`, the inhibition in assay [1] is 4.48%; in assay [2] it was 3.69%; in assay [3], 7.54%.
For `Cc1cnc(C(=O)Nc2ccc3c(c2)CCCN(Cc2c[nH]c4cnccc24)C3)cn1`, in that order: 11.1%, 11.4% and 9.32%.
The like results for `CCCCCCCCc1c(C)[nH]c(C)c(Cl)c1=O` were, in that order, 0.5%, 0.28% and -0.99%.
The like results for `COc1cc(OC)cc(C(=O)Nc2ccc(Nc3nc(C)cc(N(C)C)n3)cc2)c1` were, in that order, 6.01%, 12.8% and 6.54%.
As for `Cn1c(Nc2cc(C(C)(C)C)on2)nc2cc(Nc3ccnc(Nc4cccc(CS(C)(=O)=O)c4)n3)ccc21`, the inhibition in assay [1] was 0.14%; in assay [2], 2.81%; in assay [3], -0.39%.
For the compound `c1ccc2cc3c(Nc4ccc(N5CCCCCC5)cc4)ccnc3cc2c1`, the inhibition in assay [1] is 0.03%; in assay [2], 0.23%; in assay [3] it was 0.24%.
The like results for `O=C(NCCN1CCC(c2ccncc2)CC1)c1ccc(Nc2nccc(Nc3ccc(Oc4ccccc4)cc3)n2)cc1` were, in that order, -0.62%, -0.94% and -1.34%.
The like results for `O=C(NCCCCCN1CCC(c2c[nH]c3ccccc23)CC1)Nc1ccc(I)c(Cl)c1` were, in that order, 7.04%, 4.76% and 5.92%.
Regarding `COc1ccc(C2C(C(=O)Nc3cc(C)ccc3OC)c3ccccc3C(=O)N2C)cc1` (centres undefined), the inhibition came out at 5.62% in assay [1], 5.84% in assay [2] and 1.74% in assay [3].
The like results for `N#Cc1cncc(-c2nc3c(N4CCC(Cc5ccccc5)CC4)cccc3n2C2CCNC2)c1` (centres undefined) were, in that order, -0.31%, -0.39% and -0.61%.

By inhibition is commonly meant the change of the read-out against control, counted positive when it falls.
